An excerpt weighted towards active compounds, which were near 10% of everything screened.
HPGD inh – blocks human HPGD enzyme activity | Potency, µM, for inactives: at the highest dose activity change, negative = inhibition, most hits filed as inhibitors | 4.3% of 150,000 active | AID 894 | purified HPGD, NADH fluorescence kinetic, PGE2 substrate | P15428; note: potency is the fitted concentration of half-maximal effect
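NADH formation kinetics: reaction with 30 uM PGE2 and 1 mM NAD+ (final), 20 nM enzyme, Tris-HCl pH 8 with Tween 20, after 15 min compound preincubation at room temperature. Fluorescence change, last versus first of five reads.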
LMNA splice mod – modulators of lamin A splicing | HeLa LMNA splicing GFP/RFP minigene ratio, 48 h | 0.01% of 200,000 active | Potency, µM (top dose mostly 46.1 µM), inactives show at the top dose ratio change, negative = inhibition, usual class: inhibitors; active = well fitted inhibition curve with a large enough effect in the signal ratio, with a control signal flat, not every such curve was filed as active; inconclusive = small, poorly fitted or top-dose-only effect, or effect the other way, or a change in a side signal; the % refers to the signal ratio; note: potency is the fitted concentration of half-maximal effect
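Read-out is the ratio of GFP to DsRed2 object intensity, acquired by 488 nm laser-scanning cytometry on HeLa lamin A-EGFP minigene reporter cells. Compound incubation 48 hrs at 37 °C in Opti-MEM with 2% FBS; DMSO 0.5% final.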
PNC inhibitor – perinucleolar compartment assembly inhibition; PC3M PTB-GFP, PNC prevalence imaging, 16 h; hits give low values; 3.1% of 140,000 active; activity change (PNC), negative = inhibition, % at 10 µM;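 active = readout at or below -70, meaning at least 70% loss of cells showing the perinucleolar compartment, a nuclear body marking cancer cells; inconclusive = readout between -30 and a set limit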;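 note: plate controls were DMSO wells for no effect and camptothecin positive control wells for full effect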
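Read-out is percentage of cells bearing a perinucleolar compartment, from automated 20x imaging of fixed, Hoechst-stained PC3M PTB-GFP cells. Cells were seeded 4 h, then exposed 16 h to compound (23 nl of library stock) in duplicate plates.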
Luc counter – blocks Kinase-Glo luciferase, a counter-screen artifact. AID 1379. 0.28% of 200,000 active. Kinase-Glo luciferase, ATP luminescence, 8 min. Potency, µM (doses to about 38.3 µM), without a hit: top-dose activity change, negative = inhibition, most hits filed as inhibitors; active = well fitted inhibition curve with a large enough effect; inconclusive = small, poorly fitted or top-dose-only effect; note: potency is the fitted concentration of half-maximal effect; nearly all actives have a fitted effect of over 60% in size
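Compound is pinned into ATP-containing buffer (10 uM ATP, imidazole pH 7.2, 7 mM MgCl2). Kinase-Glo luciferase reagent is then added. Light output is recorded following an 8-min room-temperature incubation.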
IMPase cell inh – cell-permeable inhibitors of inositol monophosphatase (IMPase); P97697; CHO-M1 cells, IP1 accumulation, HTRF TR-FRET ratio; inhibition (IP1 accumulation), % at 46.1 µM; 120,000 tested, under 10 active; active = well fitted curve in the direction sought with a large enough effect in the signal ratio, not every such curve was filed as active; inconclusive = small, poorly fitted or top-dose-only effect, or a change in a side signal; inactive = no such curve, though single readings can be large or run the other way; the % refers to the signal ratio;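 note: cells stimulated with carbachol in lithium chloride buffer; plate controls were DMSO basal wells for no effect and reference inhibitor wells for full effect; higher means more IMPase inhibition seen as more IP1 and lower FRET ratio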
Target sequence (P97697 whole entry, looked up): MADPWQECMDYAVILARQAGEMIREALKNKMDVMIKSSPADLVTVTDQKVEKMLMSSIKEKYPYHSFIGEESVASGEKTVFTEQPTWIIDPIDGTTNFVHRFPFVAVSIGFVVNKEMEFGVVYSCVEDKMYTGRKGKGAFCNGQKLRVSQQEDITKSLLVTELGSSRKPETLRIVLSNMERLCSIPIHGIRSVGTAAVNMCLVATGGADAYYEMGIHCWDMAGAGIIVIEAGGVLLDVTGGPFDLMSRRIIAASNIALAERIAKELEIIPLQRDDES
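Seeded CHO-M1 cells were dosed with compound at up to 46 uM, stimulated with carbachol for 30 min, then lysed in IP-One detection reagents. Higher IP1 lowers the TR-FRET signal.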
ALDH1A1 block – inhibitors of human aldehyde dehydrogenase 1A1; P00352; Purified ALDH1A1, NADH fluorescence, propionaldehyde substrate; Potency, µM (doses to about 75.3 µM), for inactives: top-dose activity, negative = inhibition, most hits filed as inhibitors; 7.3% of 220,000 active; AID 1030;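 note: potency is the fitted concentration of half-maximal effect; plate controls were no enzyme wells and a reference inhibitor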
Target sequence (P00352 whole entry, looked up): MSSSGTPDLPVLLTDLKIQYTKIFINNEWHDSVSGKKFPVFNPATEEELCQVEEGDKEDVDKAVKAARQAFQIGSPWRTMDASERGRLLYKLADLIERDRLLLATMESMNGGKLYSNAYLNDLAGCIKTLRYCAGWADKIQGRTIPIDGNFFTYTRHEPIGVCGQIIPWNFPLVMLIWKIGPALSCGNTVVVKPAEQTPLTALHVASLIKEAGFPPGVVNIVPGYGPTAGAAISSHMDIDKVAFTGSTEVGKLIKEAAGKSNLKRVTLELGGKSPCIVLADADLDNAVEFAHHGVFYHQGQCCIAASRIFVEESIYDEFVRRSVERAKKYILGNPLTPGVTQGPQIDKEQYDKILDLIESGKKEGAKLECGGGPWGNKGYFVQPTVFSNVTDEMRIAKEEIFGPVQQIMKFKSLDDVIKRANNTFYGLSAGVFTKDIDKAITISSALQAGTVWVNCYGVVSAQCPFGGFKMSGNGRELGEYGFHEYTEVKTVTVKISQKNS
Active calls of the source: *; ? = inconclusive; nt = no result shown; [ ] = remark or other dose. Unless noted, calls come from the whole dose curve; as a rule, active = well fitted inhibition curve with a large enough effect (not every such curve was filed as active); inconclusive = small, poorly fitted or top-dose-only effect, or another doubt; inactive = no such curve, though single readings can be large or run the other way. Unless noted, % is set by controls: 0 for no effect and ±100 for the full control effect.

SMILES | HPGD inh | LMNA splice mod | PNC inhibitor | Luc counter | IMPase cell inh | ALDH1A1 block
COCC(C)n1c(C)cc(C(=O)COC(=O)C2=NN(c3ccccc3)C(=O)CC2)c1C (stereo not given) | nt | 2.4%[46 µM] | nt | 2.3% | nt | 11.5%
O=[N+]([O-])c1ccc(/C=N/n2c(COc3ccccc3)n[nH]c2=S)cc1 | 5.01µM* | 4.5% | ? | -0.7% | 11.7 | 28.2µM*
COc1ccc(NC(=O)CSc2nnnn2Cc2ccccc2)cc1 | nt | nt | nt | -9.1% | nt | ?
Cn1c(SCC(=O)Nc2ccccc2-c2ccccc2)nnc1-c1ccco1 | -18.3% | 0.8% | ? | -3.9% | 13.3 | 8.91µM*
CC(C)(C)C(=O)[C@H](C(c1ccccc1)N1CCOCC1)N1CCOCC1 (stereo not given in full) | -4.7% | nt | nt | -5.8%[7.66 µM] | nt | 3.0%[13.5 µM]
CCCN(/C=N/c1sc2c(c1C#N)CCCCC2)CCC | -16.1% | 8.9% | 21.7 | -1.8% | -12.2 | ?
O=C(O)COc1cnc2ccccc2n1 | nt | nt | nt | -2.7% | nt | -0.2%
COc1ccccc1OCc1ccc(C(=O)NC(C)(C)C)o1 | -11.3% | ? | -18.3 | 0.0% | 3.8 | ?
O=C(NCc1ccc(Cl)cc1)c1cnc(N2CCOCC2)c2ccccc12 | nt | 5.5%[46 µM] | nt | nt | nt | nt
C/C(Cl)=C/Cn1c(SCc2ccc(Cl)cc2)nc2c1c(=O)[nH]c(=O)n2C | -4.6% | 11.4% | -27.4 | -1.1% | 2.7 | ?
COc1ccc(N2CCN(Cc3nc4c(c(=O)n(C)c(=O)n4C)n3C(C)C)CC2)cc1 | nt | 7.8%[46 µM] | nt | nt | nt | nt
CCOC(=O)Nc1sc(=S)n(C)c1C | 25.1µM* | -1.8% | -11.6 | -3.5% | -4.3 | 18.9µM*
O=C(NC(=S)NCCc1ccccc1)c1ccccc1 | -21.9% | 4.1% | ? | -5.2% | 7.8 | 15.8µM*
O=C(c1ccco1)N1CCN(CC(O)Cn2c3ccccc3c3ccccc32)CC1 (stereo not given) | -25.8% | 8.9% | -87.3* | -1.8% | 2.8 | -12.2%
CCCCNC(=S)NCc1ccc2[nH]c(C)cc2c1 | -11.5% | ? | -114.6* | -1.4% | nt | -5.1%
Cc1cccc(NC(=O)c2sc3ncnc(N(C)C4CCCCC4)c3c2C)c1C | nt | 1.5%[46 µM] | nt | nt | nt | nt
COc1ccc(NC(=O)C/C(C)=N/NC(=O)c2ccncc2)c([N+](=O)[O-])c1 | nt | nt | nt | 1.9% | nt | 3.55µM*
CC1=CC(C)(C)NC(=S)N1c1ccc2ccccc2c1 | -16.9% | -9.9% | -21.5 | -2.0% | 4.0 | -1.4%
N#CC1=C(N)N(c2ccccc2C#N)C2=C(C(=O)CCC2)C1c1ccsc1 (stereo not given) | -28.9% | 3.6% | 31.1 | 2.9% | -15.6 | 25.1µM*
Brc1cccc(OCCN2CCCCC2)c1 | 4.6% | -8.4% | 13.6 | -2.1% | nt | -5.1%
COc1ccccc1CNC(=O)COC(=O)CCC(=O)c1cccs1 | nt | nt | nt | 1.0% | nt | -6.2%
N#Cc1ccc(NC(=O)CCc2ccc(S(=O)(=O)N3CCOCC3)cc2)cc1 | -13.2% | -6.6% | ? | 2.6% | 1.6 | ?
CC(=O)N1CCN(c2nnnn2-c2ccccc2)CC1 | 2.6% | -1.6% | -27.8 | -0.7% | -2.9 | -1.3%
COc1ccc(OCc2nnc(SCC(=O)N3c4ccccc4Sc4ccc(Cl)cc43)o2)cc1 | -4.2% | -1.3% | 16.2 | -4.7% | 1.8 | ?
COc1ccc(C2CC2/C(C)=N/OC(=O)c2cccs2)cc1 (stereo not given) | 22.4µM* | 14.7% | 76.6 | -2.4% | -0.1 | -14.3%
SMILES | HPGD inh | LMNA splice mod | PNC inhibitor | Luc counter | IMPase cell inh | ALDH1A1 block
COc1cccc(Nc2ncc3nc(CCc4ccccc4)c(=O)n(C)c3n2)c1 | nt | 16.2% | nt | nt | nt | ?
S=C(Nc1ccc(Cl)cc1Cl)NC1CCN(Cc2ccccc2)CC1 | -4.1% | ? | 37.8 | -0.8% | nt | 8.91µM*
CCOC(=O)c1c(-c2ccc(C)cc2)csc1NC(=O)CCN1CCOCC1 | 1.2% | -0.3% | -24.8 | -0.6% | 9.4 | ?
O=C1/C(=C/c2ccco2)SC(=S)N1C1CCS(=O)(=O)C1 (stereo not given) | nt | ? | nt | -11.7% | nt | 8.91µM*
FC(F)(F)c1cccc(N2CCN(Cc3nnc(-c4ccc5c(c4)OCO5)o3)CC2)c1 | nt | nt | nt | nt | 11.7 | nt
O=C(Cc1cccc2ccccc12)Nc1nnc(-c2cccc([N+](=O)[O-])c2)s1 | -10.5% | -0.7% | 2.3 | -0.9% | nt | 7.1%
Cc1ccc2[nH]c3nc(CCCn4ccnc4-c4ccccc4)nnc3c2c1 | nt | nt | nt | nt | nt | -11.3%[13.5 µM]
COC(=O)C1=C2SC(C)C(=O)N2C(N)=C(C#N)C1c1cc(OC)c(OC)c(OC)c1 (stereo not given) | -11.9% | 2.2% | -4.8 | -2.3% | 12.6 | 1.3%
CO[C@H]1COC(=O)[C@H](C)NC(=O)[C@@H](C)COC(=O)[C@H]2CCCN2C(=O)C/C=C\[C@H]1C | nt | nt | nt | nt | nt | 8.5%[13.5 µM]
C[C@](O)(c1ccccc1)c1nccc2ccccc12 | -7.3% | nt | nt | -6.2%[7.66 µM] | nt | 8.9%[13.5 µM]
CC(=O)[C@@H]1[C@@H]2C(=O)N(C3CCCCC3)C(=O)[C@@H]2C2c3ccccc3C=CN21 (stereo not given in full) | ? | 10.2% | 38.7 | -5.9% | 5.2 | 7.08µM*
COC(=O)c1sccc1NC(=O)CSc1ccccc1NC(=O)CNC(C)C | nt | -8.9%[46 µM] | nt | -16.8% | nt | 3.55µM*
O=S(=O)(Nc1ccc(Cc2ccncc2)cc1)N1CCCC1 | 25.1µM* | -8.8% | ? | -0.2% | 9.0 | 3.2%
O=c1[nH]ncn1-c1cccc(C(F)(F)F)c1 | -9.5% | -14.6% | -106.3* | 2.5% | -0.5 | 5.9%
CCOc1ccc2[nH]cc(C(=O)NCCCN3CCOCC3)c(=O)c2c1 | nt | 8.2%[46 µM] | nt | -1.2% | nt | -4.1%
COc1ccc(-c2[nH]c(-c3ccc(F)cc3)nc2SCC(=O)Nc2ccc(OC)c(OC)c2)cc1 | nt | nt | nt | nt | 10.1 | nt
COc1ccc(C2C(C#N)=C(N)SC(N)=C2C#N)cc1OC | 15.8µM* | 2.4% | ? | -3.3% | -12.0 | 28.2µM*
O=C(CCSc1ccc(Cl)cc1)NC1CCCCC1 | 4.47µM* | 25.0% | -109.4* | 1.7% | 5.8 | 10.6%
O=c1c(-c2ccco2)[n+]([O-])c2ccccc2n1OCc1ccccn1 | -18.6% | 9.7% | -16.6 | -1.0% | 12.1 | 10µM*
O=c1c2c(-c3ccc([N+](=O)[O-])cc3)csc2nc2n1CCC2 | 22.4µM* | 15.1% | -17.5 | -4.1% | 7.6 | 7.08µM*
CC1(C)C[C@](C)(C(=O)c2ccccc2)C=C1c1ccccc1 | -7.0% | nt | nt | 1.2% | nt | 4.9%
CCCC(C)c1nnc(NC(=O)CS(=O)(=O)Cc2ccccc2)s1 (stereo not given) | 12.6µM* | -3.4% | 6.3 | -2.7% | 5.1 | 25.1µM*
O=C(COC(=O)COc1ccccc1[N+](=O)[O-])Nc1ccc(S(=O)(=O)N2CCCCC2)cc1 | -22.3% | 3.5% | 1.3 | 2.0% | 2.7 | 14.1µM*
Cc1nc(-c2ccc(S(=O)(=O)Nc3ccc(C#N)cc3)cc2)co1 | nt | 7.3%[46 µM] | nt | nt | nt | nt
O=C(OCc1cc2ccccc2[nH]c1=O)c1ccncc1 | -12.9% | -8.7% | -100.0* | -1.6% | ? | 2.5%

Bioassay records: PubChem BioAssay, National Center for Advancing Translational Sciences (NCATS)
